Values joined by “and” are separate entries in the source; they are usually repeats but may differ in a detail not shown here. Identical values can stand only once. Inconclusive results are not listed. Some compounds were tested as several samples or in several runs, with calls that do not always agree. Active and inactive are the calls of the source. The calls were made as follows, unless noted: active = hit-call score of the fitted dose curve at least 0.9, where 1 is the maximum; inactive = score below 0.9.
Columns and labels:
[1] = molecular target: Estrogen receptor (Homo sapiens) (UniProt P03372); experiment: CCTE_Deisenroth_AIME_384WELL_LUC_Active: CCTE's 384-well Estrogen Receptor Transactivation Assay with AIME metabolic competence (ERTA luciferase; metabolism positive), Deisenroth Lab (AID 2284030; active = hit-call score of the fitted dose curve at least 0.9, where 1 is the maximum)
Outline: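 Chemicals (10-point, 0.002-200 uM) were first incubated 2 hours with alginate-immobilized induced male Sprague Dawley rat liver S9. The conditioned medium was then applied to VM7Luc4E2 cells for 24 hours, with ER luciferase induction read by luminescence relative to 17beta-estradiol.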

[2] = CCTE_Deisenroth_AIME_384WELL_CTox_Active: Cytotoxicity Assessment (CTOX) in CCTE's 384-well Estrogen Receptor Transactivation Assay with AIME metabolic competence (metabolism positive), Deisenroth Lab (AID 2284037; active = hit-call score of the fitted dose curve at least 0.9, where 1 is the maximum;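 also: chemicals first conditioned 2 h by alginate-bound induced rat liver S9 before cells; activity means signal loss indicating cell death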)
Outline: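 VM7Luc4E2 breast cells received medium pre-incubated 2 h with chemical over alginate microspheres holding induced male Sprague Dawley rat liver S9; viability read 24 h later by protease-substrate fluorescence. Loss of signal, bidirectional fit, 0.002–200 uM.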

[3] = CCTE_Deisenroth_AIME_384WELL_CTox_Inactive: Cytotoxicity Assessment (CTOX) in CCTE's 384-well Estrogen Receptor Transactivation Assay without AIME metabolic competence (metabolism negative), Deisenroth Lab (AID 2284039; active = hit-call score of the fitted dose curve at least 0.9, where 1 is the maximum;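 also: cell viability via live-cell protease substrate cleaved to fluorescent probe; cells exposed 24 h to medium preincubated 2 h with alginate-water beads without S9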)
Outline: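 Fluorescence from a live-cell protease substrate, read after 24 h in VM7Luc4E2 cells, indicated viability. Test medium came from a 2 h AIME step without hepatic S9 (alginate-water microspheres); concentrations spanned 0.002 - 200 uM, single technical replicate per run.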

[4] = molecular target: Estrogen receptor (Homo sapiens) (UniProt P03372); experiment: CCTE_Deisenroth_AIME_384WELL_LUC_Shift: CCTE's 384-well Estrogen Receptor Transactivation Assay with AIME metabolic competence data shift (ERTA luciferase; difference in metabolism positive and negative), Deisenroth Lab (AID 2284041);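 also: shift is response with S9 minus without S9 so positive means metabolism raised ER signal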
Outline: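 Here, parent compounds undergo 2 h phase I metabolism by PB/BNF-induced rat S9 before 24 h transactivation in VM7Luc4E2 cells; the curve models S9-positive minus S9-negative response over a 10-point series.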

[5] = CCTE_Shafer_MEA_acute_network_burst_percentage: CCTE's Neural Acute Assay for Percentage of Network Bursts, Shafer Lab (AID 2284022);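 also: curves fitted for loss so actives lower network burst percentage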
Outline: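 Rat primary cortical neuron networks on 48-well MEA plates, DIV 13 or 15, treated acutely with compound (0.03-40 uM, at least three wells). Percent of spikes within network bursts compared between 40-min recordings before and during exposure at 37 C, expressed as percent change.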

[6] = CCTE_Shafer_MEA_dev_firing_rate_mean: CCTE's Neural Network Formation Assay for Mean Firing Rate, Shafer Lab (AID 2284031);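 as to AC50: curve fitted for loss of firing so AC50 reflects decreased mean firing rate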
Outline: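 Read-out: spike count/recording length, averaged over active electrodes, then AUC across days 5, 7, 9, 12. Rat cortical cultures on MEA; continuous 12-day exposure, media and treatment renewed DIV 5, 9; DMSO baseline.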

[7] = CCTE_Shafer_MEA_dev_per_burst_spike_percent: CCTE's Neural Network Formation Assay for Percent of Spikes in a Burst, Shafer Lab (AID 2284032);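 as to AC50: fitted as a decrease in burst spike percentage below DMSO baseline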
Outline: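 Value is trapezoidal AUC over recordings on days 5, 7, 9 and 12 of the well-mean fraction of spikes falling in single-electrode bursts; rat cortical cultures exposed continuously from plating, treatment renewed DIV 5 and 9, fitted downward against DMSO.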

[8] = CCTE_Shafer_MEA_dev_bursting_electrodes_number: CCTE's Neural Network Formation Assay for Number of Bursting Electrodes, Shafer Lab (AID 2284043; active = hit-call score of the fitted dose curve at least 0.9, where 1 is the maximum;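 as to AC50: potency is for loss of bursting electrodes relative to DMSO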)
Outline: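 Counted: electrodes with burst rate ≥1 per 2 min in each well. Cells: primary rat cortex, 1.5 x 10^5/well, on 16-electrode MEA wells. Exposure: DIV 0–12, compound renewed DIV 5 and 9. Recording days 5, 7, 9, 12; AUC vs DMSO baseline.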

[9] = CCTE_Shafer_MEA_dev_per_burst_interspike_interval: CCTE's Neural Network Formation Assay for Burst Interspike Interval, Shafer Lab (AID 2284044);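 as to AC50: potency for a decrease of within-burst interspike interval below DMSO level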
Outline: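 Primary rat cortical neurons on 48-well MEA plates, exposed from day 0 through day 12, treatment renewed at DIV 5 and 9. Within-burst interspike interval recorded days 5, 7, 9, 12, well-averaged, summarised as AUC; negative fit versus DMSO.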

[10] = CCTE_Shafer_MEA_dev_burst_duration_mean: CCTE's Neural Network Formation Assay for Mean Burst Duration, Shafer Lab (AID 2284045);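 as to AC50: curve fitted for loss meaning shorter burst duration than DMSO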
Outline: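 Network-formation assay in primary rat cortical neurons; treatment spans twelve days of development. Mean burst duration per well is integrated by trapezoidal AUC and fitted in the loss-of-signal direction against DMSO baseline.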

[11] = CCTE_Shafer_MEA_dev_interburst_interval_mean: CCTE's Neural Network Formation Assay for Mean Interburst Interval, Shafer Lab (AID 2284046);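 also: well-mean interburst interval of bursting electrodes as AUC over four recording days; curve fitted for decrease in interburst interval relative to DMSO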
Outline: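 Network formation assay in primary rat cortical cultures, exposed from DIV 0 to 12. Mean interburst interval per well, integrated as AUC over four recordings.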

[12] = CCTE_Shafer_MEA_dev_inter_network_spike_interval_mean: CCTE's Neural Network Formation Assay for Mean Inter-network Spike Interval, Shafer Lab (AID 2284047);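 as to AC50: potency for a decrease in mean inter-network spike interval below DMSO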
Outline: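 Compound was given at plating to primary rat cortical neurons and renewed with full medium changes on DIV 5 and 9. Extracellular activity was recorded on days 5, 7, 9, 12; AUC values were fitted for loss relative to DMSO control.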

[13] = CCTE_Shafer_MEA_dev_network_spike_number: CCTE's Neural Network Formation Assay for Number of Network Spikes, Shafer Lab (AID 2284048);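 also: synchronized bursts across electrodes counted on days 5 7 9 12 and integrated as AUC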;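 as to AC50: fit as a loss of signal meaning fewer network spikes than DMSO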
Outline: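 Extracellular recordings from 16-electrode wells track network formation in rat cortical cultures under continuous treatment from plating. The endpoint is network spike number, expressed as AUC across DIV 5–12 relative to DMSO vehicle.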

[14] = CCTE_Shafer_MEA_dev_network_spike_duration_std: CCTE's Neural Network Formation Assay for Standard Deviation of Network Spike Duration, Shafer Lab (AID 2284052);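 also: area under curve of spike duration SD across recording days 5 to 12; hits are decreases in network spike duration SD versus DMSO vehicle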
Outline: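 Developing networks of rat cortical neurons were exposed over twelve days in vitro on 48-well MEA plates. Trapezoidal AUC of recordings (DIV 5–12) was analysed for signal loss relative to DMSO vehicle.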

[15] = CCTE_Shafer_MEA_dev_per_network_spike_spike_number_mean: CCTE's Neural Network Formation Assay for Mean Number of Spikes in a Network Spike, Shafer Lab (AID 2284053)
Outline: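 First, rat cortical cells (1.5 x 10^5/well) were seeded onto MEA wells; second, dosing began at plating and was refreshed on DIV 5 and 9; finally, network-spike spike counts across DIV 5–12 were summarized as AUC.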

[16] = CCTE_Shafer_MEA_dev_per_network_spike_spike_percent: CCTE's Neural Network Formation Assay for Percent of Spikes in a Network Spike, Shafer Lab (AID 2284054)
Outline: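 Developing networks of rat cortical neurons are dosed at day 0 and recorded extracellularly four times up to day 12. The endpoint is the area under the curve of percent spikes in network spikes, fitted in the negative direction relative to DMSO.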

[17] = CCTE_Shafer_MEA_acute_cross_correlation_HWHM: CCTE's Neural Acute Assay for Cross Correlation at Half Width at Half Maximum, Shafer Lab (AID 2284026);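 also: percent change per well from pre-dose baseline in spike cross-correlogram half width; hits are a decrease in cross-correlogram half width relative to DMSO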
Outline: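 Rat primary cortical neurons on 48-well MEA plates; 40-min baseline and 40-min post-exposure recordings at 37 C on DIV 13 or 15, compounds 0.03-40 uM. Spikes detected at 8x rms noise; percent change in cross-correlogram HWHM per well vs baseline.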

DIO2 (gene 1734) = experiment: CCTE_GLTED_hDIO2: CCTE's human Deiodinase 2 (DIO2) Inhibition Assay, Great Lakes Toxicology and Ecology Division (GLTED) Lab (AID 2284050; active = hit-call score of the fitted dose curve at least 0.9, where 1 is the maximum)
Outline: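 Readout: absorbance from Sandell-Kolthoff detection of free iodide released by human DIO2 during a 3 h incubation with chemical. Cell-free format, n=3; activity fitted relative to DMSO negative control.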

DIO3 (gene 1735) = experiment: CCTE_GLTED_hDIO3: CCTE's human Deiodinase 3 (DIO3) Inhibition Assay, Great Lakes Toxicology and Ecology Division (GLTED) Lab (AID 2284055; active = hit-call score of the fitted dose curve at least 0.9, where 1 is the maximum;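 also: potency is for inhibition seen as loss of released iodide signal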)
Outline: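 hDIO3 (adenovirus-expressed) + test chemical, 3 h incubation; free iodide quantified by Sandell-Kolthoff reaction, absorbance read-out. DMSO negative control, n=3.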

[18] = molecular target: Estrogen receptor (Homo sapiens) (UniProt P03372); experiment: CCTE_Deisenroth_AIME_384WELL_LUC_Inactive: CCTE's 384-well Estrogen Receptor Transactivation Assay without AIME metabolic competence (ERTA luciferase; metabolism negative), Deisenroth Lab (AID 2284038; active = hit-call score of the fitted dose curve at least 0.9, where 1 is the maximum;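 also: hits raise estrogen receptor luciferase signal so potencies reflect agonists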)
Outline: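 Metabolism-negative mode: AIME lids stamped in alginate-water, no hepatic S9. 2 h chemical incubation → medium onto VM7Luc4E2 ERTA, 24 h. Readout luciferase luminescence; gain-of-signal fit vs 17beta-estradiol. Conc. 0.002 - 200 uM.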

Measured: AC50

Estrogen receptor (Homo sapiens), sequence (P03372 whole entry, looked up): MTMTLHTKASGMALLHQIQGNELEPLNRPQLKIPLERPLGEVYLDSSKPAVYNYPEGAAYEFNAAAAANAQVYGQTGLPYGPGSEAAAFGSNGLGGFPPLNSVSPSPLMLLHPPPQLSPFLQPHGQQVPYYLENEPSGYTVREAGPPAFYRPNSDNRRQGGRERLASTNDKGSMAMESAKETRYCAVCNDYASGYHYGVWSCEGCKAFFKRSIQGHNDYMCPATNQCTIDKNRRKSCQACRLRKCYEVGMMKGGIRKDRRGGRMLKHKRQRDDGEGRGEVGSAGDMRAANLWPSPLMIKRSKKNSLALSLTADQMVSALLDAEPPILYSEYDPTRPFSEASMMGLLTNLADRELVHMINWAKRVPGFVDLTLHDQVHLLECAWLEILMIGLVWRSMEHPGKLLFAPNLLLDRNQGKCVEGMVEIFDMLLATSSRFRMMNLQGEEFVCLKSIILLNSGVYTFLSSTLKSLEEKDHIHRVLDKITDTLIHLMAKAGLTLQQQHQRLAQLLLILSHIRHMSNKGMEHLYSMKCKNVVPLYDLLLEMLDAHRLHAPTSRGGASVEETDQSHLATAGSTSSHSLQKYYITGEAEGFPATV

COP(=O)(OC)SCn1c(=O)oc2cc(Cl)cnc21
active: [3] 100 µM | [4] 71.1 µM
inactive: [1] | [2]

CCOP(=O)(NC(C)C)Oc1ccc(SC)c(C)c1 (centres undefined)
inactive: [5] | [6] | [7] | [3] | [8] | [9] | [10] | [11] | [12] | [13] | [14] | [15] | [16]
active: [6] 22 µM | [7] 40.7 µM | [8] 32.3 µM | [10] 17.3 µM | [11] 31.5 µM | [13] 79.5 µM | [14] 10.1 µM | [15] 61.4 µM | [16] 11.7 µM

CON=C(C(=O)OC)c1ccccc1CON=C(C)c1cccc(C(F)(F)F)c1
inactive: [3]
active: [17] 0.278 µM | [6] 639 nM and 964 nM | [7] 1.11 µM and 1.32 µM | [2] 19.8 µM | [8] 728 nM and 758 nM | [9] 1.53 µM and 2.32 µM | [10] 674 nM and 995 nM | [11] 1.32 µM and 798 nM | [12] 969 nM and 1.72 µM | [13] 632 nM and 884 nM | [14] 642 nM and 886 nM | [15] 697 nM and 542 nM | [16] 981 nM and 686 nM

CC(COc1ccc(Oc2ccccc2)cc1)Oc1ccccn1 (centres undefined)
active: [5] 32.7 µM | [17] 8.8 µM
inactive: [2] | [3]

CCc1cccc(CC)c1N(COC)C(=O)CCl
active: DIO2 (gene 1734) 61.1 µM | DIO3 (gene 1735) 52.3 µM

S=C1NCCN1
inactive: [6] | [7] | [8] | [9] | [10] | [11] | [12] | [13] | [14] | [15] | [16]

CCCSP(=O)(OCC)SCCC
active: [7] 50 µM and 50.5 µM | [8] 24.9 µM and 22.7 µM | [15] 15.8 µM and 27.3 µM | [16] 24.3 µM and 26.5 µM
inactive: [6] | [9] | [10] | [11] | [12] | [13] | [14]

Nc1nc(N)nc(NC2CC2)n1
inactive: [2] | [3]

C#CC(C)(C)NC(=O)c1cc(Cl)cc(Cl)c1
inactive: [2] | [3]

CCCCOC(=O)[C@@H](C)Oc1ccc(Oc2ccc(C#N)cc2F)cc1
inactive: [1] | [2] | [18] | [4]

CC1(C(=O)Nc2ccc(O)c(Cl)c2Cl)CCCCC1
inactive: [2] | [3]

COP(=O)(OC)OC(Br)C(Cl)(Cl)Br (centres undefined)
inactive: [10] | [12]
active: [6] 7.31 µM and 13 µM | [7] 7.85 µM and 19.1 µM | [8] 6.36 µM and 12.9 µM | [9] 9.62 µM and 16 µM | [10] 12.8 µM | [11] 8.78 µM and 10.1 µM | [12] 2.15 µM | [13] 3.48 µM and 13.2 µM | [14] 4.26 µM and 9.92 µM | [15] 8.92 µM and 10.3 µM | [16] 8.6 µM and 12 µM

CCC(=NOC/C=C/Cl)C1=C(O)CC(C2CCOCC2)CC1=O (centres undefined)
inactive: [2] | [3]

CCOP(=S)(OCC)OC(Cl)C(Cl)(Cl)Cl (centres undefined)
inactive: [9] | [10] | [12] | [13] | [14]
active: [6] 23.4 µM | [7] 50 µM and 19 µM | [8] 31.8 µM and 23.2 µM | [9] 23.4 µM | [10] 23.4 µM | [11] 50 µM and 13.7 µM | [12] 13.1 µM | [13] 23.1 µM | [14] 13.9 µM | [15] 50 µM and 17.4 µM | [16] 26.7 µM and 18.6 µM

— PubChem BioAssay (EPA / NIEHS)
